Consider 92 compounds from PubChem BioAssay AID540308 (The Scripps Research Institute Molecular Screening Center, 2011).

Each structure is given as a SMILES string. Hit rate of the full screen: of about 360,000 compounds, about 3,500 (0.97%) were called active. The full list was thinned out, with actives kept by preference. A number with no mark means an inactive call.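 The calls were made as follows: active = activation above a per-plate cutoff, the mean activation of sample wells on that plate plus 3 SD (cut at about 8% in these data); inactive = the rest.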

In the experiment the target is Melanocortin receptor 4 (Homo sapiens) (UniProt P32245). Briefly: activators of MC4R beta-arrestin recruitment – cell-based, luminescence, agonist arm of biased-ligand search, primary screen (AID 540308). Conditions: U2OS MC4R beta-arrestin complementation, at 8.9 µM, stronger effect = higher value, percent of melanotan II response, DMSO zero.
Melanocortin receptor 4 (Homo sapiens), sequence (P32245 whole entry, looked up): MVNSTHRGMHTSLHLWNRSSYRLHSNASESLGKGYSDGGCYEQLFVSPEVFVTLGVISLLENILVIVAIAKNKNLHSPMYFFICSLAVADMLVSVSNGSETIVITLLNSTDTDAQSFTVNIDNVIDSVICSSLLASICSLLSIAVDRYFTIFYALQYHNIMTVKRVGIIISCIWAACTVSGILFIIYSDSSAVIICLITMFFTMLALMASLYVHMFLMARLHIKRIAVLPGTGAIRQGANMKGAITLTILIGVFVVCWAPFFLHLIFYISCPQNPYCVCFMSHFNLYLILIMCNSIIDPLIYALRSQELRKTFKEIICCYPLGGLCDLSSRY
`O=C(CCCCCN1C(=O)c2cccc3cccc(c23)C1=O)NCc1ccco1`: the activation was 19.2% (active).
Take `CCc1ccc2c(c1)cc(CN(C(=S)Nc1ccccc1Cl)C1CC1)c1nnnn12`: the activation was 12.6% (active).
As to `CC(C)c1cccc(-c2csc(C(O)c3ccccc3)n2)c1` (configuration not stated), the activation is 5.31%.
For `COc1cc(C2C3=C(CCCC3=O)OC3=C2C(=O)CCC3)ccc1OCC(=O)Nc1ccccc1`, the activation is -1.3%.
As to `CC(=O)Nc1ccc(OC(=O)COc2ccc(Br)cc2)cc1`, the activation was -0.49%.
For `COc1cccc(/C=C2\SC(=S)N(CCCC(=O)N3CCOCC3)C2=O)c1`, the activation was -0.8%.
For `OC(c1ccccc1)c1nc(-c2cnc3ccccc3c2)cs1` (configuration not stated), the activation is -1.73%.
For the compound `Cc1c(C(=O)N2CCN(c3ccc(F)cc3)CC2)oc2c1C(=O)CCC2`, the activation is -0.69%.
As to `O=C(Nc1cccn(Cc2ccccc2Cl)c1=O)NC1CCCCC1`, the activation is -3.02%.
For `Cc1ccc(C)c(C(O)c2ncc(-c3cccc4ccccc34)[nH]2)c1` (configuration not stated), the activation was -2.84%.
For `CCOCCC(=O)Nc1ccc2c(c1)c(=O)n(C)n2-c1ccc2ccccc2c1`, the activation is -1.1%.
The value for `CCCCN1CC(C)(C)[C@H](CC(=O)Nc2ccc(Br)cc2)C1=O` was 14.2% (active); that for `Cc1nn(-c2ccccc2)c(Cl)c1/C=N/NC(=O)c1nn(C)cc1[N+](=O)[O-]` was -2.85%; that for `CCOC(=O)c1ccc(-c2ccc3ncnc(N(C)Cc4sccc4C)c3c2)o1` was 1.6%.
With `COc1ccc(-c2cc(NC(C)=O)c3ncc(-c4cc(OC)c(OC)c(OC)c4)n3c2)cn1`, the activation was -0.61%.
Consider `N#CCC(=O)N/N=C/c1cn(Cc2ccc3ccccc3c2)c2ccccc12`, for which the activation was 11.1% (active).
As for `CN(C(=O)CCN1C(=O)/C(=C/c2ccccc2F)SC1=S)C1CCS(=O)(=O)C1` (configuration not stated), the activation is -1.67%.
As for `O=C(c1ccccc1Oc1ccccc1)N1CCN(c2ccc(F)cc2)CC1`, the activation is -0.88%.
On to `COC(=O)c1ccc(CN2C(=O)C(Cc3ccccc3)ON=C2c2ncccc2C)o1` (configuration not stated), for which the activation was 0.08%.
Take `COc1ccc(C(C)=O)cc1COc1ccc(Cl)c(C)c1`: the activation is -1.85%.
Take `COc1ccc(CC(=O)Nc2c(C(N)=O)oc3ccccc23)cc1`: the activation is -1.72%.
`Cc1csc(NC(=O)c2ccc(-c3ccc(Cl)cc3Cl)o2)n1`: the activation was 12.6% (active).
Turning to `CCOc1ccc(/C=N/NC(=O)C(C)Sc2ccccn2)cc1OCC` (configuration not stated), the activation was 2.39%.
For `COc1ccc(Sc2ccc(NC(=O)c3cccc(Cl)c3)cc2C#N)cc1`, the activation is -0.48%.
As to `COc1ccc(NC(=O)C2=C(C)NC(=O)NC2c2ccccc2[N+](=O)[O-])cc1` (configuration not stated), the activation is -2.18%.
The value for `Cc1ccc(S(=O)(=O)N(C)CC(=O)OCC(=O)Nc2ccccc2)cc1` was -2.23%; that for `Cc1nc2nc(SCC(=O)Nc3cccc(F)c3)[nH]c2cc1Br` was 4.22%; that for `O=C(c1cc(-c2cccc(O)c2)on1)N1CCc2ccccc2C1` was 11.5% (active).
`O=C(Nc1sc2c(c1-c1nc3ccccc3[nH]1)CCCC2)C1CC1`: the activation is 14.1% (active).
`CCSc1nc2sc3c(c2c(=O)[nH]1)CC(C)(C)OC3`: the activation was -0.6%.
For `CCOc1ccc(NC(=O)COc2ccc(C(=O)N3CCC(C(N)=O)CC3)cc2OC)cc1`, the activation was -1.74%.
`OC[C@@H]1CN(Cc2ccc(Cl)cc2)C[C@H](n2cnc3c(NCc4ccncc4)ncnc32)O1`: the activation was 0.2%.
Regarding `CCCc1ccc(C(O)c2ncc(-c3cccc(OC)c3)[nH]2)cc1` (configuration not stated), the activation was -1.27%.
`COC(=O)c1ccccc1NC(=O)CSc1nnnn1C`: the activation was -1.06%.
The result for `O=C(NC(c1ccc(-c2ccccc2)cc1)c1cnccn1)C1CCN(CCOc2ccc(Cl)cc2Cl)CC1` (configuration not stated) reads 18% (active); that for `COc1ccc(N2CCN(C(=O)CCc3nc(-c4ccc(C)cc4)no3)CC2)cc1`, -1.45%; that for `Cc1ccc(S(=O)(=O)N2CCC(C(=O)OCC(=O)N(C)c3ccccc3)CC2)cc1C`, -3.84%.
As to `O=C(NC1CCCCCC1)c1cccnc1Sc1ccc(Cl)cc1`, the activation is 10.7% (active).
Take `Cc1cccc(-c2cnc(C(O)c3ccc4ccccc4c3)[nH]2)c1` (configuration not stated): the activation is 3.46%.
As for `CCOCc1nnc(NC(=O)CSc2ccc(C)cc2)s1`, the activation was -1.16%.
As to `CN(Cc1ccccc1)C(=O)c1ccc(COc2ccccc2)cc1`, the activation is -0.25%.
Regarding `CCOC(=O)c1cccc(NC(=O)c2ccc(F)cc2F)c1`, the activation is -1.66%.
Take `NC(Cc1ccccc1)c1csc(Nc2cc(Oc3ccccc3)ncn2)n1` (configuration not stated): the activation is 4.18%.
In the case of `Cc1ccsc1/C=N/NC(=O)Cc1cc(=O)[nH][nH]1`, the activation was -1.77%.
Turning to `COc1ccc(OC)c(NC(=O)c2cc(-c3cc(F)ccc3OCC3CCCO3)n[nH]2)c1` (configuration not stated), the activation is 2.25%.
For the compound `COc1ccc(C(=O)N2CCCCC2c2cc(C(=O)Nc3ccc(F)c(Cl)c3)no2)cc1` (configuration not stated), the activation was 2.26%.
As for `COC(=O)Cn1nc(-c2ccccc2)c2cc(Cl)ccc21`, the activation was -2.4%.
For the compound `Cc1ccc(Sc2ccc(NC(=O)c3ccc(F)cc3)cc2C#N)cc1`, the activation was 17% (active).
In the case of `CN1CCC(CN)(N2CCN(c3ccccc3)CC2)CC1`, the activation is 0.54%.
For the compound `C/C(=N\NC(=O)CSc1nc2ccccc2c(=O)n1-c1ccccc1C)c1cccs1`, the activation is -1.88%.
The result for `CC(=O)Nc1ccc(NC(=S)NC(=O)c2ccc([N+](=O)[O-])c(C)c2)cc1` reads 0.22%; that for `CN(C)C(=O)c1cccc(-c2cnc3c(NC=O)cc(-c4ccc(F)cc4)cn23)c1`, 11.3% (active); that for `CCCNC(=O)C1(C)CCCN(C(=O)c2oc3ccccc3c2C)C1` (configuration not stated), -0.51%.
The result for `O=C(Nc1nnc([C@H]2C[C@H](O)[C@@H](CO)O2)s1)c1cccc(Cl)c1` reads 0.51%.
The value for `COc1ccc(NC(=O)/C(C#N)=C\c2cc(OC)c(OCc3ccc(C(=O)O)cc3)cc2Br)cc1` was -1.04%; that for `Cc1ccccc1CN1CCC(C(=O)Nc2ccc(Oc3cccnc3)cc2)CC1` was -3.23%; that for `CCN(CC)C(=O)Oc1ccc(Br)cc1C(=O)Nc1ccc(F)c(Cl)c1` was 11.6% (active).
Take `CC(C)NC(=O)CCCn1c(=S)[nH]c2cc3c(cc2c1=O)OCO3`: the activation was -1.77%.
For the compound `CCOC(=O)c1c(-c2ccccc2)oc2cc(Br)c(O)c(C=O)c12`, the activation was 48% (active).
The value for `O=C(CCCOc1ccccc1)NCc1ccco1` was -0.5%; that for `CCCC(=O)N1CCC1(C)C(=O)NCc1ccc(SC)cc1` (configuration not stated) was -2.08%.
Take `CC1(C(=O)NCc2ccc3c(c2)OCO3)CCN1CCc1ccccc1` (configuration not stated): the activation was 1.41%.
Regarding `CC(c1ccco1)N(C(=O)Nc1ccccc1)C1CCCCC1` (configuration not stated), the activation was -3.36%.
For the compound `COc1ccc(NC(=O)c2sc(=O)n(Cc3ccc(S(=O)(=O)N(C)C)cc3)c2C)cc1`, the activation is -1.44%.
With `O=C(CSc1ccccc1)Nc1nnc(/C=C/c2ccccc2)s1`, the activation is 10.9% (active).
Consider `O=C(Nc1nnc(Cc2ccccc2)s1)c1cnccn1`, for which the activation was -0.34%.
With `CCCCCCCCCCOC(=O)Cn1c(COc2ccc(C)cc2)[n+](C)c2ccccc21`, the activation was 16.7% (active).
With `COc1ccc(CNC(=O)c2ccc(-c3cccnc3)c3ccoc23)cc1OC`, the activation was 1.26%.
In the case of `CCOCC(=O)Nc1cc(OC)c(Cl)cc1OC`, the activation is -0.35%.
Consider `CCCNC(=O)C1(C)CCCN(Cc2cccc(C(F)(F)F)c2)C1` (configuration not stated), for which the activation is 0.13%.
Regarding `Cc1c(C(=O)NCC2CC2)sc(=O)n1Cc1cccc(F)c1`, the activation was 1.11%.
In the case of `C=CCC(NC(=O)Cc1ccccc1)C(=O)NCCC` (configuration not stated), the activation is -0.94%.
For the compound `COc1ccc(S(=O)(=O)NNC(=O)Nc2ccc(C)cc2)c(OC)c1`, the activation is 0.62%.
The value for `OC[C@@H]1CN(Cc2ccncc2)C[C@H](n2cnc3c(N4CCN(c5ccccc5)CC4)ncnc32)O1` was 0.16%.
On to `O=C(Nc1nnc(Cc2ccc(Cl)cc2)s1)c1ccncc1`, for which the activation was -0.7%.
Consider `CN(C)CCCOc1ccc(-c2ccc3nccn3c2)cn1`, for which the activation was -1.74%.
Consider `COc1ccc(C(=O)n2nc(-c3ccc(Cl)cc3)nc2N)cc1OC`, for which the activation was 0.74%.
The result for `CC1(C(=O)Nc2ccc3c(c2)OCCO3)CCN1C(=O)Cc1cc(F)ccc1F` (configuration not stated) reads -0.93%.
In the case of `Cc1cc(OCc2cc(C(=O)NCc3cc(C(C)C)no3)no2)cc(C)c1Cl`, the activation was 10% (active).
The value for `O=C(Nc1ccc(N2CCOCC2)cc1)c1cccc2c(-c3ccc(F)c(F)c3)coc12` was 3.52%.
As for `Cc1ccccc1NC(=O)c1ccc(COc2ccc3c(C)cc(=O)oc3c2)cc1`, the activation was 19.5% (active).
For the compound `CCCOc1ccc(C(=O)C(CCC(CNCC)C(=O)c2ccc(OCCC)cc2)CNCC)cc1` (configuration not stated), the activation is 24.6% (active).
The value for `O=C(N/N=C\c1cccnc1)c1cc(-c2ccccc2)nc2c(Cl)cccc12` was -0.85%.
The value for `COC(=O)c1ccc(OCC(=O)NC(C)(C)C)cc1` was -0.44%; that for `O=C1/C(=C\c2ccccc2Cl)SC(=S)N1CCC(=O)N1CCCc2ccccc21` was -0.74%; that for `COc1ccc(S(=O)(=O)NC(=O)C2(C)CCN2C(=O)COc2ccc(Cl)cc2)cc1` (configuration not stated) was -1.47%.
As for `COc1ccc(Cl)cc1-n1c(C)cc(C(=O)OCC(=O)N2CC(=O)Nc3ccccc32)c1C`, the activation is 15.3% (active).
As for `CC1(Cc2cccc(C#N)c2)C(=O)Nc2ccc(-c3cccc(C(F)(F)F)c3)cc21` (configuration not stated), the activation is 1.34%.
The result for `N/C(=N\OC(=O)c1ccc2c(c1)OCO2)c1ccc(Br)cc1` reads 0.57%.
On to `CCOc1cc(NC(=O)Nc2ccccc2)c(OCC)cc1NC(=O)CC`, for which the activation is 0.85%.
Consider `CCOC(=O)C1=C(CN2CCc3ccccc32)NC(=O)NC1c1ccc(Cl)cc1` (configuration not stated), for which the activation was 6.41%.
For the compound `Oc1c(Cl)cc(Cl)c(Cl)c1Cc1c(O)c(Cl)cc(Cl)c1Cl`, the activation is 9.22% (active).
